Bioassay records from PubChem.
TEAD-YAP inh = TEAD-YAP interaction inhibition. HEK-TIYL cells, TEAD-Gal4/YAP UAS-luciferase luminescence. inhibition, % at 9.12 µM. hit rate 1.4% among 640,000; in the data active means inhibition above about 32%
GPR151 activ = human GPR151 activation | Q8TDV0 | hit rate 1% among 650,000 | activation, % at 11.2 µM | PathHunter beta-arrestin GPR151 cells, luminescence | AID 1508602; in the data active means activation above about 4.9%
Target sequence (Q8TDV0 whole entry, looked up): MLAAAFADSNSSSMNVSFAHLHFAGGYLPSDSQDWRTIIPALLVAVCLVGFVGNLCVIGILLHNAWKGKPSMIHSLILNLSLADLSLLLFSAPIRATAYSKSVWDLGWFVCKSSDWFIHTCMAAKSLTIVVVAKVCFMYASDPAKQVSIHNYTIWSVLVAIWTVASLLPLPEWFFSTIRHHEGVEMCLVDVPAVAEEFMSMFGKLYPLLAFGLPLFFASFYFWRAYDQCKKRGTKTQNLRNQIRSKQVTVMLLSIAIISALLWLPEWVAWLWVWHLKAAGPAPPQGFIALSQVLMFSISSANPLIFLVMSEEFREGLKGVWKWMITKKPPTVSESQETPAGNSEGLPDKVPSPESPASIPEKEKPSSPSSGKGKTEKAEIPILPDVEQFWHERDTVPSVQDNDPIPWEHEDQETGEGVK
MITF inh = human MITF inhibition, primary screen; AlphaScreen MITF homodimerization, bead proximity signal; inhibition, % at 2.6 µM; hit rate 0.91% among 650,000; in the data active means inhibition above about 50%
FBW7 activator = activators of human E3 ligase FBW7. Q969H0. AlphaScreen FBW7–phospho-cyclin E peptide binding, activator screen. normalized activity (activation), % at 26.1 µM. hit rate 0.13% among 650,000; in the data active means normalized activity above about 1.9%;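 further: purified mutant Fbw7 with reduced substrate affinity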
GPR151 conf act = confirmation of human GPR151 activators; shares compounds with GPR151 activ; GPR151 PathHunter beta-arrestin cells, luminescence, 90 min; % of EA-reagent control over plate median; activation, % at 11.2 µM; 6,700 tested, under 10 active;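 active means mean percent activation across replicates above the confirmation screen cutoff of 4.91%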
GPR119 counter = GPR119 activation, counter-screen for GPR151 activators; activation, % at 11.2 µM; AID 1508611; shares compounds with GPR151 activ; GPR119 PathHunter beta-arrestin cells, luminescence, 90 min; 0 = compound-well median, 100 = enzyme-acceptor control; hit rate 0.3% among 6,700;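 active means mean percent activation in the counterscreen above 29.09%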;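 further: counterscreen on off-target GPR119 to flag nonselective hits from the GPR151 activator screen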
Of the large screens only hits and unclear results are named; the others gave an inactive call (follow-up assays come after a bar, where shown). Shown are actives, neighbours in structure and some others; about 3.4% of the full set was active somewhere.

COc1ccc(NC(=O)Cc2ccccc2[N+](=O)[O-])cc1OC	GPR151 activ 6.5 | GPR151 conf act inactive | GPR119 counter inactive
Cc1nnc(SCC(=O)N2CCN(c3ccccc3)CC2)s1	GPR151 activ 6.4 | GPR151 conf act inactive | GPR119 counter inactive
CC(=O)c1cccc(NC(=O)COC(=O)Cc2ccc(-c3ccccc3)cc2)c1	none
CC(C)(C)C(=O)NCC1Cc2cccc(-c3ccc(S(C)(=O)=O)cc3)c2O1 (configuration not stated)	none
CCOC(=O)C(C)(N)Cc1ccc(O)c(O)c1 (configuration not stated)	none
COc1cccc(-c2nc(C3CCCN3C(=O)CC(C)CC(=O)O)n3ccccc23)c1 (configuration not stated)	none
Cc1ccc(N2C(=N)S/C(=C/c3sccc3C)C2=O)cc1C	none
NC(=O)C1CCN(C(=O)C(=O)c2cn(CC(=O)N3CCCCCC3)c3ccccc23)CC1	GPR151 activ 6.2 | GPR151 conf act inactive | GPR119 counter inactive
CCc1ccc(-n2c(C)cc(/C=C3\C(=N)N4N=C(C(F)(F)F)SC4=NC3=O)c2C)cc1	none
O=C(CCCC(=O)Nc1ccc(Cl)cc1)Nc1ccc(Cl)cc1	GPR151 activ 14 | GPR151 conf act inactive | GPR119 counter inactive
Cc1ccc(NC(=O)c2cccc(F)c2)c([N+](=O)[O-])c1	GPR151 activ 8.7 | GPR151 conf act inactive | GPR119 counter inactive
Cc1nnc(OCc2cccc([N+](=O)[O-])c2)c2ccccc12	none
CCN(CC)c1ccc(NC(=O)C2CC3CCCN3C23C(=O)N(C)c2ccccc23)c(C)c1 (configuration not stated)	none
O=C(Nc1oc2ccccc2c(=O)c1CN1CCCCC1)C(Cl)(Cl)Cl	none
Cc1ccc(-c2cc(C(F)(F)F)n3nc(C(=O)Nc4cc(Cl)ccc4Cl)cc3n2)cc1	none
Cc1ccc(CN2CCNC(=O)C2CC(=O)N2CCCN(Cc3cccs3)CC2)o1 (configuration not stated)	none
CCN(CC)CCNCC(=O)N1CCCc2ccccc21	GPR151 activ 8.3 | GPR151 conf act inactive | GPR119 counter inactive
CCCCCCCCCCCCCc1ccco1	GPR151 activ 7.1 | GPR151 conf act inactive | GPR119 counter inactive
CC(=O)c1cccc(-c2nc(C)cc(Nc3ccc(N4CCOCC4)cc3)n2)c1	none
CN(c1ccccc1)S(=O)(=O)c1ccc(C(=O)OC2CCOC2=O)cc1 (configuration not stated)	GPR151 activ 11 | GPR151 conf act inactive | GPR119 counter inactive
CCOC(=O)c1nccn1Cc1ccccc1Cl	GPR151 activ 9.4 | GPR151 conf act inactive | GPR119 counter inactive
C=CCNc1nc(-c2ccc(OC)c3ccccc23)cs1	GPR151 activ 5.4 | GPR151 conf act inactive | GPR119 counter inactive
COc1ccc(NC(=O)C2CCN(c3nnc(N4CCCC4=O)s3)CC2)cc1	GPR151 activ 6.3 | GPR151 conf act inactive | GPR119 counter inactive
Cc1ccc(NC(=O)c2cccc(S(=O)(=O)Nc3cccc(C(=O)O)c3)c2)cc1	GPR151 activ 6.4 | GPR151 conf act inactive | GPR119 counter inactive
CC(=O)c1ccc2c(c1)C1C=CCC1C(c1ccc(Br)cc1)N2 (configuration not stated)	none
COC(=O)c1ccccc1NC(=O)CN(c1ccc(OC)cc1OC)S(C)(=O)=O	GPR151 activ 9.5 | GPR151 conf act inactive | GPR119 counter inactive
O=C(NCC(c1ccco1)N1CCOCC1)c1ccc(F)cc1 (configuration not stated)	GPR151 activ 5.4 | GPR151 conf act inactive | GPR119 counter inactive
COc1ccc(CN2CCN(Cc3ccc(OC)c(OC)c3OC)CC2)cc1OC	GPR151 activ 5.9 | GPR151 conf act inactive | GPR119 counter inactive
O=C(Cc1ccccc1)Nc1cccc(N2C(=O)C3CC=CCC3C2=O)c1 (configuration not stated)	none
COc1cccn2c(C(=O)N3CCC3)c(C(F)(F)F)nc12	GPR151 activ 6.2 | GPR151 conf act inactive | GPR119 counter inactive
CCCN1C(=S)NC2c3ccccc3OC1(C)C2C (configuration not stated)	GPR151 activ 7.5 | GPR151 conf act inactive | GPR119 counter inactive
CCOc1cc(C(=O)NCC2CCCO2)cc(Br)c1OC (configuration not stated)	none
O=C(NCc1nnc2n1CCN(Cc1ccc(F)cc1)CC2)c1ccccn1	none
O=C(NCc1ccccc1)C1C2C=CC3(CN(Cc4ccccc4)C(=O)C13)O2 (configuration not stated)	none
